The panel holds about 83,000 compounds, 20% with a hit somewhere; the sample as a whole holds those more often.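 Interpretation: 100, growth as untreated; towards 0, rising growth inhibition; 0, no net growth; 0 to -100, cell death. Compounds scoring below 10 were considered active.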 Calls of active or inactive are those of the source.
Key:
Test in all cases: NCI-60 one-dose screen, 48 h (100 = growth as untreated, 0 = no growth, -100 = all killed)
[1] = tested on: 786-0 renal; settings: 10 µM unless noted
[2] = tested on: COLO 205 colon; settings: 10 µM
[3] = tested on: RXF 393 renal; settings: 10 µM unless noted
[4] = tested on: SF-295 CNS; settings: 10 µM unless noted
[5] = tested on: SF-539 CNS; settings: 10 µM unless noted
[6] = tested on: UACC-257 melanoma; settings: 10 µM unless noted
[7] = tested on: HT29 colon; settings: 10 µM unless noted
[8] = tested on: SK-MEL-5 melanoma; settings: 10 µM unless noted
[9] = tested on: SK-MEL-2 melanoma; settings: 10 µM unless noted
[10] = tested on: UO-31 renal; settings: 10 µM unless noted
[11] = tested on: TK-10 renal; settings: 10 µM unless noted
[12] = tested on: ACHN renal; settings: 10 µM unless noted
[13] = tested on: MOLT-4 leukemia; settings: 10 µM
[14] = tested on: T-47D breast; settings: 10 µM unless noted
[15] = tested on: HCC-2998 colon; settings: 10 µM unless noted
[16] = tested on: NCI-H460 lung; settings: 10 µM unless noted
[17] = tested on: MALME-3M melanoma; settings: 10 µM unless noted
[18] = tested on: A498 renal; settings: 10 µM unless noted
[19] = tested on: HL-60(TB) leukemia; settings: 10 µM unless noted
[20] = tested on: SW-620 colon; settings: 10 µM unless noted

CC(=O)Nc1ccc(C=C2C(=O)NC(=O)NC2=O)cc1
growth [1]: 96.3% (inactive)
growth [2]: 106% (inactive)
growth [3]: 118% (inactive)
growth [4]: 104% (inactive)
growth [5]: 105% (inactive)
growth [6]: 98.4% (inactive)
growth [7]: 109% (inactive)
growth [8]: 115% (inactive)
growth [9]: 109% (inactive)
growth [10]: 84.5% (inactive)
growth [11]: 107% (inactive)
growth [12]: 109% (inactive)
growth [13]: 88% (inactive)
growth [14]: 106% (inactive)
growth [15]: 104% (inactive)

C[CH2][Pb]([CH2]C)([CH2]C)[O]C(=O)COc1ccccc1
growth [16]: 4.05% (active)
growth [1]: -22% (active)
growth [2]: 1.67% (active)
growth [17]: 21.8% (inactive)
growth [3]: 7.08% (active)
growth [4]: -62.3% (active)
growth [5]: -21.8% (active)
growth [7]: 4.3% (active)
growth [8]: -21.4% (active)
growth [9]: -0.355% (active)
growth [10]: -6.3% (active)
growth [12]: 11.5% (inactive)
growth [18]: -2.32% (active)
growth [19]: -48.1% (active)
growth [13]: -27.2% (active)
growth [14]: 17.2% (inactive)
growth [20]: 6.03% (active)
growth [15]: -52% (active)

Nc1nc(N)c(-c2ccc(Cl)c(Cl)c2)c(/C=C/c2ccc(S(=O)(=O)F)cc2)n1
growth [16]: 77% (inactive)
growth [1]: 76.9% (inactive)
growth [2]: 98.1% (inactive)
growth [17]: 86.9% (inactive)
growth [3]: 90.6% (inactive)
growth [5]: 80.1% (inactive)
growth [6]: 76.3% (inactive)
growth [7]: 59.4% (inactive)
growth [8]: 84.6% (inactive)
growth [9]: 86.3% (inactive)
growth [10]: 74.7% (inactive)
growth [11]: 86.8% (inactive)
growth [12]: 67.8% (inactive)
growth [18]: 87.7% (inactive)
growth [19]: 91.9% (inactive)
growth [13]: 76.8% (inactive)
growth [14]: 96.1% (inactive)
growth [20]: 78.5% (inactive)
growth [15]: 111% (inactive)

CC(C)Nc1ccc(Nc2ccccc2)cc1
growth [16]: 11% (inactive)
growth [1]: 51.8% (inactive)
growth [2]: 43.6% (inactive)
growth [17]: 43% (inactive)
growth [3]: 55.5% (inactive)
growth [4]: 12.5% (inactive)
growth [5]: 26.1% (inactive)
growth [6]: 47.5% (inactive)
growth [7]: 7.96% (active)
growth [8]: 57.9% (inactive)
growth [9]: 80.5% (inactive)
growth [10]: 83.1% (inactive)
growth [11]: 45.2% (inactive)
growth [12]: 30.5% (inactive)
growth [18]: 65.9% (inactive)
growth [19]: 69.3% (inactive)
growth [13]: 43.6% (inactive)
growth [14]: 42.9% (inactive)
growth [20]: 33.8% (inactive)
growth [15]: 49.6% (inactive)

CCOc1ccc(C(O)CN(C)Cc2ccccc2)cc1Cl (stereo not given)
growth [16]: 102% (inactive)
growth [1]: 100% (inactive)
growth [2]: 105% (inactive)
growth [17]: 104% (inactive)
growth [3]: 90.5% (inactive)
growth [4]: 96.1% (inactive)
growth [5]: 108% (inactive)
growth [6]: 108% (inactive)
growth [7]: 98% (inactive)
growth [8]: 93.2% (inactive)
growth [9]: 102% (inactive)
growth [10]: 85.5% (inactive)
growth [11]: 102% (inactive)
growth [12]: 109% (inactive)
growth [18]: 90.5% (inactive)
growth [19]: 103% (inactive)
growth [13]: 96.3% (inactive)
growth [14]: 97.1% (inactive)
growth [20]: 98.5% (inactive)
growth [15]: 102% (inactive)

C=CC(O)CN1CC1CC (stereo not given)
growth [16]: 100% (inactive)
growth [1]: 107% (inactive)
growth [2]: 114% (inactive)
growth [17]: 110% (inactive)
growth [3]: 115% (inactive)
growth [4]: 102% (inactive)
growth [5]: 98% (inactive)
growth [6]: 88.6% (inactive)
growth [8]: 115% (inactive)
growth [10]: 86.3% (inactive)
growth [12]: 102% (inactive)
growth [18]: 89.5% (inactive)
growth [19]: 101% (inactive)
growth [13]: 96.2% (inactive)
growth [14]: 101% (inactive)
growth [20]: 92% (inactive)
growth [15]: 96.2% (inactive)

CC(=O)[O][Hg][c]1nc2c(c(=O)n(C)c(=O)n2C)n1C
growth [16]: 98.8% (inactive)
growth [1]: 102% (inactive)
growth [2]: 113% (inactive)
growth [17]: 49.8% (inactive)
growth [3]: 97.6% (inactive)
growth [4]: 98.9% (inactive)
growth [5]: 104% (inactive)
growth [6]: 98% (inactive)
growth [7]: 95.6% (inactive)
growth [8]: 90.8% (inactive)
growth [9]: 98.6% (inactive)
growth [10]: 104% (inactive)
growth [11]: 110% (inactive)
growth [12]: 112% (inactive)
growth [18]: 125% (inactive)
growth [19]: 104% (inactive)
growth [13]: 100% (inactive)
growth [14]: 88.8% (inactive)
growth [20]: 71.1% (inactive)
growth [15]: 131% (inactive)

C/C(=C\c1cc(C(F)(F)F)n(-c2ccc(N)cc2)n1)[C@@H]1C[C@@H]2O[C@]2(C)CCC[C@H](C)[C@H](O)[C@@H](C)C(=O)C(C)(C)[C@@H](O)CC(=O)O1
growth [16]: 3.04% (active)
growth [1]: 8.49% (active)
growth [2]: -45% (active)
growth [17]: 58.1% (inactive)
growth [3]: -8.53% (active)
growth [4]: 2.01% (active)
growth [5]: -18.5% (active)
growth [6]: 26.6% (inactive)
growth [10]: 26.6% (inactive)
growth [12]: 31.9% (inactive)
growth [18]: -0.114% (active)
growth [19]: 0.265% (active)
growth [13]: 4.35% (active)
growth [14]: 12.8% (inactive)
growth [20]: 26.5% (inactive)
growth [15]: 8.18% (active)
